Laboratory results published in PubChem BioAssay (NCATS).
Records with an inconclusive call do not appear. Entries that show only a call come without a potency. The source made the active and inactive calls. Calls come from the whole dose curve; as a rule, active = well fitted inhibition curve with a large enough effect; inconclusive = small, poorly fitted or top-dose-only effect; inactive = no such curve, though single readings can be large or run the other way. Non-standard residues stand in square brackets, D forms with d. Residues, ends and D or L forms follow the SMILES beside them. *: point of attachment. Sta = CC(C)C[C@H](N)[C@@H](O)CC(=O)O; Isovaleryl = CC(C)CC(=O)*
Potency is the fitted concentration of half-maximal effect.

Experiment: qHTS Screen of the MIPE 4.0 Collection Against Ewings Sarcoma (TC71) (AID 1259253); note: nearly all actives have a fitted effect of over 40% in size
Conditions: TC71 Ewing sarcoma viability, CellTiter-Glo, 48 h; series mostly up to 45.8 µM
Text: There is a large unmet medical need for treatments for Ewing sarcoma, a pediatric sarcoma. We sought to identify compounds that inhibited Ewing sarcoma cells in vitro with the goal to then test promising drugs in two drug combinations in vitro to look for synergistic drug combinations. Promising combinations would then proceed to additional validation, including in vivo testing.
Using the NCATS developed oncology compound library called the Mechanism of Interrogation Plate (MIPE), four Ewing sarcoma cell lines were evaluated (TC32, TC71, RDES, EW8). Compounds, in a 12-point titration series, were incubated with cells for 48 hours and the read out was cell viability (CellTiter-Glo from Promega). These initial experiments were used to select appropriate concentrations of each single agent for subsequent two-drug matrix combinations such that the concentrations in the matrices would span both activity and non-activity.
Cells, in the log phase of growth, were seeded in 5 uL of RPMI plus 5% FBS, […] L-glutamine, 100 U/ml penicillin and 100 ug/ml streptomycin into 1536-well solid-bottom white tissue culture treated Greiner Bio One Plates (789173-F) using a MultiDrop Combi (Thermofisher Scientific) dispenser and a small sterile cassette. One column was media alone to be used as a :"no cells" control. The plates were then covered with sterilized stainless steel gasketed lids from Kalypsys. After allowing cells to attach for 4 hours, 23 nL of test compound or control (negative control DMSO and positive control 9.2 uM Bortezomib-final) were added from a 1536-well polypropylene compound source plate to each well using a 1536 head pin tool from Kalypsys. Cells were then incubated for 48 hours at 37C, 95% relative humidity and 5% CO2. After 48 hours, plates were removed from the incubator and 3 uL of CellTiter-Glo (Promega) was added using an Aurora Flying Reagent Dispenser Bioraptor. Plates were incubated at room temperature for 10 minutes prior to reading the luminescence on the Viewlux (PerkinElmer). The relative luciferase units are used to calculate the percent activity using the activity of DMSO in the cells and no cells columns for normalization of no inhibition and full inhibition respectively.
With `Cc1nccn1CC1CCc2c(c3ccccc3n2C)C1=O` (stereo not given) the Potency was 16.6 µM (active).
For `CCC1=C(C)CN(C(=O)NCCc2ccc(S(=O)(=O)NC(=O)NC3CCC(C)CC3)cc2)C1=O` (stereo not given), the Potency was “inactive”.
For `Cc1ccc(S(=O)(=O)NC(=O)NN2CC3CCCC3C2)cc1` (stereo not given), the Potency was 16.6 µM (active).
For `CC1=C(C(=O)O)N2C(=O)[C@@H](NC(=O)[C@H](N)C3=CCC=CC3)[C@H]2SC1`, the Potency was “inactive”.
For `COc1cc(OC)c(C(=O)CCCN2CCCC2)c(OC)c1`, the Potency was “inactive”.
For `Nc1nc(N)c(N=O)c(OCC2CCCCC2)n1`, the Potency was 16.6 µM (active).
In the case of `CC(C)(S)[C@@H](N)C(=O)O`, the Potency is reported as “inactive”.
For `c1cnc2cc3c(cc2n1)C1CNCC3C1`, the Potency was “inactive”.
With `CN(C)c1ccc2nc3ccc(=[N+](C)C)cc-3sc2c1` the Potency was 3.72 µM (active).
For `CCOC(=O)C1=C(O)C(=O)N(Cc2ccccc2)C1`, the Potency was “inactive”.
For `COC(=O)C1=C(C)NC(C)=C(C(=O)OCCCN2CCC(c3ccccc3)(c3ccccc3)CC2)C1c1cccc([N+](=O)[O-])c1` (stereo not given), the Potency was 20.9 µM (active).
For `COc1ccc2cc([C@H](C)C(=O)O)ccc2c1`, the Potency was “inactive”.
With `O=Nc1c(-c2c(O)[nH]c3cc(Br)ccc23)[nH]c2ccccc12` the Potency was 7.43 µM (active).
With `O=c1c(O)c(-c2cc(O)c(O)c(O)c2)oc2cc(O)cc(O)c12` the Potency was “inactive”.
For `Nc1nc(Cl)nc2c1ncn2[C@H]1C[C@H](O)[C@@H](CO)O1`, the Potency was 0.372 µM (active).
With `CC1(C)CCC(C)(C)c2cc(NC(=O)c3ccc(C(=O)O)cc3)ccc21` the Potency was 18.7 µM (active).
With `COc1c(O)cc2c(c1O)[C@@H]1O[C@H](CO)[C@@H](O)[C@H](O)[C@H]1OC2=O` the Potency was “inactive”.
In the case of `CN(C)[C@@H](CCOc1cccc2ccccc12)c1ccccc1`, the Potency is reported as 26.4 µM (active).
For `Cc1cc2c(s1)Nc1ccccc1N=C2N1CCN(C)CC1`, the Potency was “inactive”.
In the case of `Nc1ccn([C@@H]2O[C@H](CO)[C@@H](O)C2O)c(=O)n1` (stereo not given in full), the Potency is reported as “inactive”.
In the case of `CCCS(=O)c1ccc2nc(NC(=O)OC)[nH]c2c1` (stereo not given), the Potency is reported as 23.5 µM (active).
For `O=c1cc(N2CCOCC2)oc2c(-c3ccccc3)cccc12`, the Potency was 18.7 µM (active).
In the case of `CCCCCCCCCCCCCCCCCCCCCCO`, the Potency is reported as “inactive”.
For `NNc1nncc2ccccc12`, the Potency was “inactive”.
For `CN(C)c1ccc(O)c2c1C[C@H]1C[C@H]3[C@H](N(C)C)C(=O)C(C(N)=O)=C(O)[C@@]3(O)C(=O)C1=C2O`, the Potency was 4.69 µM (active).
In the case of `C[C@H](Cn1cnc2c(N)ncnc21)OCP(=O)(O)O`, the Potency is reported as “inactive”.
For `CC(C)CC(=O)N[C@H](C(=O)N[C@H](C(=O)N[C@@H](CC(C)C)[C@@H](O)CC(=O)N[C@@H](C)C(=O)N[C@@H](CC(C)C)[C@@H](O)CC(=O)O)C(C)C)C(C)C` (Isovaleryl-VV[Sta]A[Sta]-OH), the Potency was “inactive”.
For `CC(C)c1ccc2c(c1)c(SC(C)(C)C)c(CC(C)(C)C(=O)O)n2Cc1ccc(Cl)cc1`, the Potency was 20.9 µM (active).
In the case of `O=C(O)CCNC(=O)c1ccc(N=Nc2ccc(O)c(C(=O)O)c2)cc1`, the Potency is reported as 9.35 µM (active).
With `CCOC(=O)C1=C[C@@H](OC(CC)CC)[C@H](NC(C)=O)[C@@H](N)C1` the Potency was “inactive”.
With `CN(c1nccc(=O)[nH]1)C1CCN(c2nc3ccccc3n2Cc2ccc(F)cc2)CC1` the Potency was 18.7 µM (active).
With `CN(C)C(=O)[C@H](O)[C@H](Cc1ccccc1)NC(=O)c1cc2cc(Cl)ccc2[nH]1` the Potency was 16.6 µM (active).
In the case of `Cc1nc2n(c(=O)c1CCN1CCC(c3noc4cc(F)ccc34)CC1)CCCC2`, the Potency is reported as “inactive”.
In the case of `O=C(c1ccccc1)c1ccc2n1CCC2C(=O)O` (stereo not given), the Potency is reported as 4.18 µM (active).
With `NS(=O)(=O)c1cc(C(=O)O)c(NCc2ccco2)cc1Cl` the Potency was “inactive”.
For `Cc1cc(O)c2c(c1)C(=O)c1cc(O)cc(O)c1C2=O`, the Potency was “inactive”.
In the case of `CC(C)[C@H](N)C(=O)OCCOCn1cnc2c(=O)[nH]c(N)nc21`, the Potency is reported as “inactive”.
In the case of `O=C(OC1C[C@H]2CC[C@@H](C1)[N+]21CCCC1)C(O)(c1ccccc1)c1ccccc1` (stereo not given in full), the Potency is reported as “inactive”.
For `CCOC(=O)C(C)Oc1cccc2c(=O)n(CC(=O)Nc3ccc4c(c3)OCCO4)ccc12` (stereo not given), the Potency was “inactive”.
In the case of `C=C(c1ccc(C(=O)O)cc1)c1cc2c(cc1C)C(C)(C)CCC2(C)C`, the Potency is reported as “inactive”.
